# Measured values published in PubChem BioAssay AID2061323 (National Center for Advancing Translational Sciences (NCATS), 2025).
# Inconclusive results are not listed. Activity calls are given as the source filed them. The call rests on the fitted dose curve; in most records, active means well fitted inhibition curve with a large enough effect; inconclusive means small, poorly fitted or top-dose-only effect; inactive means flat fitted curve, though single readings scatter.
# Experiment: Identification of antibody-drug conjugate (ADC) payloads which are substrates of ATP-binding cassette drug efflux transporters: ABCG2-HEK293-R5 cell line
# Conditions: ABCG2-HEK293-R5 viability, CellTiter-Glo ATP luminescence, 48 h
# From the text: Antibody-drug conjugates (ADCs) feature an antibody recognizing a specific protein joined to a potent toxic payload. Numerous antibody-drug conjugates have received FDA approval; however, clinical resistance arises. Resistance mechanisms include decreased expression or mutation of the antibody target, impaired payload release, or increased expression of ATP-binding cassette (ABC) efflux transporters associated with multidrug resistance. We therefore sought to characterize the interaction of ABC multidrug transporters with ADC payloads. We performed a high-throughput screen with 27 common ADC payloads using cells lines expressing ABC transporters P-glycoprotein (P-gp, encoded by ABCB1) or ABCG2 (encoded by ABCG2). Confirmatory assays were also performed using cells transfected to express P-gp, ABCG2, or MRP1 (encoded by ABCC1). Several commonly used ADC payloads were substrates of P-gp, including calicheamicin gamma1, monomethyl auristatin E, DM1, and DM4. All the pyrrolobenzodiazepines tested - SJG136, SGD-1882, SG2057, and SG3199 - were substrates of P-gp, ABCG2, and MRP1. […] These findings highlight the risk of transporter-mediated resistance with certain ADC payloads and underscore the importance of selecting payloads that evade ABC transporter recognition in future ADC development.
# HEK-293 cells were transfected with empty vector (pcDNA) or vector containing the human ABCB1 (MDR-19), ABCG2 (R-5), or ABCC1 gene (MRP1) and were maintained in EMEM with 2 mg/mL G418 added to maintain transporter expression. The HeLa derivative KB-3-1 and the P-gp overexpressing KB-8-5-11 subline were maintained in DMEM; KB-8-5-11 additionally received 100 ng/mL colchicine. H460 parental cells were obtained from the Division of Cancer Treatment and Diagnosis Tumor Repository, National Cancer Institute at Frederick, MD and were cultured in RPMI. The ABCG2 expressing subline H460 MX20 was generated by selecting H460 cells in 20 nM mitoxantrone. Media in all cases was supplemented with 10% FBS and 1% penicillin-streptomycin. We explored 27 common ADC payloads, in two orthogonal, paired cell line sets-a drug selected and transfected set for each transporter--to identify substrates of the ABC transporters P-gp and ABCG2. Compounds were sourced from Levena Biopharma (San Diego, CA), Selleck Chem (Houston, TX), ChemieTek (Indianapolis, IN), or Microsource Discovery Systems (Gaylordsville, CT). Screening was performed as previously described. Briefly, cells were plated at a density of 500 cells/well in 1536 well plates with compounds added using a 1536-head pin tool (Kalypsys, San Diego CA). Cells were incubated with cytotoxic drugs and processed with CellTiter Glo reagent (Promega, Madison, WI) to determine viability after 48 hours. P-gp substrates were identified by comparing compound activity between paired sets of low-expressing (sensitive) and over-expressing (resistant) cell lines.
row,SMILES,Potency
1,CCN(C(C)=O)[C@H]1CO[C@@H](O[C@H]2[C@H](O[C@H]3C#C/C=C\C#C[C@]4(O)CC(=O)C(NC(=O)OC)=C3/C4=C\CSSSC)O[C@H](C)[C@@H](NO[C@H]3C[C@H](O)[C@H](SC(=O)c4c(C)c(I)c(O[C@@H]5O[C@@H](C)[C@H](O)[C@@H](OC)[C@H]5O)c(OC)c4OC)[C@@H](C)O3)[C@@H]2O)C[C@@H]1OC,67.1 nM (active)
2,COC(=O)c1cc2c3c(cc(O)c2[nH]1)N(C(=O)c1cc2cc(OC)c(OC)c(OC)c2[nH]1)CC3CCl (stereo not given),4.2 nM (active)
3,CC(C)(C)OC(=O)Nc1ccc2[nH]c(C(=O)N3C[C@@H](CCl)c4c3cc(O)c3ccccc43)cc2c1,33.6 nM (active)
4,CN(C)CCOc1ccc2[nH]c(C(=O)N3C[C@@H](CCl)c4c3cc(O)c3ccccc43)cc2c1,1.7 nM (active)
5,CCN[C@H]1CO[C@@H](O[C@H]2[C@H](O[C@H]3C#C/C=C\C#C[C@]4(O)CC(=O)C(NC(=O)OC)=C3/C4=C\CSSSC)O[C@H](C)[C@@H](NO[C@H]3C[C@H](O)[C@H](SC(=O)c4c(C)c(I)c(O[C@@H]5O[C@@H](C)[C@H](O)[C@@H](OC)[C@H]5O)c(OC)c4OC)[C@@H](C)O3)[C@@H]2O)C[C@@H]1OC,3.8 nM (active)
